From PubChem BioAssay (EPA / NIEHS)
Several values for one entry are separate records, joined by “and”; a condition that tells them apart may be missing. Equal values may be shown once. A structure can be active in one record and inactive in another. Activity calls are given as the source filed them. How the source made its calls: active means hit-call score of the fitted dose curve at least 0.9, where 1 is the maximum; inactive means score below 0.9.

Legend:
[1] = ATG_M_61_CIS: Attagene CIS-FACTORIAL HepG2 Assay for M61 Transcription Factor (Internal Marker) (AID 2282937); settings: HepG2 Attagene CIS-FACTORIAL M61 internal marker reporter; actives raise or lower the signal
Method in brief: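 Fluorescence from labelled cDNA fragments, separated by capillary electrophoresis, quantifies reporter induction. HepG2 cells bearing transiently transfected cis-promoter MRTUs were incubated with test chemical for 24 h; DMSO defined baseline for gain/loss fitting.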

[2] = ATG_EGR_CIS: Attagene CIS-FACTORIAL HepG2 Assay for human Early Growth Response 1 (EGR1) (AID 2282938); settings: HepG2 Attagene CIS-FACTORIAL EGR reporter mRNA; actives raise or lower the signal
Method in brief: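 Cell-based multiplex transcription assay: HepG2 carrying transfected cis-element reporter units, 24 h chemical treatment. Fluorescence from capillary electrophoresis of RT-PCR products gives mRNA levels; fitting is bidirectional relative to DMSO.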

[3] = ATG_M_19_CIS: Attagene CIS-FACTORIAL HepG2 Assay for M19 Transcription Factor (Internal Marker) (AID 2282939); settings: HepG2 Attagene CIS-FACTORIAL M19 internal marker reporter; actives raise or lower the signal
Method in brief: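 HepG2 cells transiently transfected with cis-regulated multiple reporter transcription units were dosed for 24 h; reporter mRNA was quantified by RT-PCR, 6-FAM primer-extension labelling, HpaI digestion and capillary electrophoresis, with bidirectional fitting against DMSO baseline.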

[4] = biological target: Hepatocyte nuclear factor 3-beta (Homo sapiens) (UniProt Q9Y261); assay: ATG_FoxA2_CIS: Attagene CIS-FACTORIAL HepG2 Assay for human Forkhead box A2 (FOXA2) (AID 2282942); settings: HepG2 cis-reporter transcription factor activity, 24 h; actives raise or lower the signal
Hepatocyte nuclear factor 3-beta (Homo sapiens), sequence (Q9Y261 whole entry, looked up): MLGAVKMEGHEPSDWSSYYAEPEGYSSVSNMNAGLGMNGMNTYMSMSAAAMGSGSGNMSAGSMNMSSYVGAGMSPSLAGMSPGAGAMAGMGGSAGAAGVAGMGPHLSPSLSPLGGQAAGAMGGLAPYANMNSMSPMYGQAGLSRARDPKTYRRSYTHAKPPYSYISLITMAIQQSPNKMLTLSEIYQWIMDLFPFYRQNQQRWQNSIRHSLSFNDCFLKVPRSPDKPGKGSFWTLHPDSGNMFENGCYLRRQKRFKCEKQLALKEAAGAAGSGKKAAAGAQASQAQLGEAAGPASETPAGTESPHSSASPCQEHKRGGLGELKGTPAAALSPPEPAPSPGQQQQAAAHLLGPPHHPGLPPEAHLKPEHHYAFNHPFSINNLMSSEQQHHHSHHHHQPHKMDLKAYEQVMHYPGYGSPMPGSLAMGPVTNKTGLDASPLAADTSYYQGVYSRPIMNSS
Method in brief: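 In transiently transfected human HepG2 cells, promoter-driven reporter mRNA levels after 24 h chemical exposure are determined via RT-PCR with capillary electrophoresis. DMSO serves as baseline for bidirectional fitting.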

[5] = ATG_GATA_CIS: Attagene CIS-FACTORIAL HepG2 Assay for human GATA Binding Protein (AID 2282944); settings: HepG2 GATA cis-element reporter, Attagene multiplex mRNA; actives raise or lower the signal
Method in brief: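 HepG2 cells transiently transfected with multiplexed cis-element reporter units reflecting endogenous transcription factor activity; reporter mRNA measured after 24 h dosing by RT-PCR, 6-FAM labeling, HpaI digestion and capillary electrophoresis. Bidirectional fitting versus DMSO baseline.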

[6] = ATG_GLI_CIS: Attagene CIS-FACTORIAL HepG2 Assay for human Zinc Finger Protein GLI1 (AID 2282945); settings: HepG2, Attagene cis-factorial reporter mRNA, GLI element; actives raise or lower the signal
Method in brief: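 Transiently transfected HepG2 cells report endogenous transcription factor activity via cis-element-driven reporter units. After 24 h compound exposure, reporter mRNA was measured by RT-PCR with capillary electrophoresis; bidirectional fitting against DMSO baseline.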

[7] = biological target: Bile acid receptor (Homo sapiens) (UniProt Q96RI1); assay: ATG_IR1_CIS: Attagene CIS-FACTORIAL HepG2 Assay for human Nuclear Receptor Subfamily 1 Group H Member 4 (NR1H4), IR1 submotif (AID 2282946); settings: IR1 reporter transcription, actives raise or lower the signal
Bile acid receptor (Homo sapiens), sequence (Q96RI1 whole entry, looked up): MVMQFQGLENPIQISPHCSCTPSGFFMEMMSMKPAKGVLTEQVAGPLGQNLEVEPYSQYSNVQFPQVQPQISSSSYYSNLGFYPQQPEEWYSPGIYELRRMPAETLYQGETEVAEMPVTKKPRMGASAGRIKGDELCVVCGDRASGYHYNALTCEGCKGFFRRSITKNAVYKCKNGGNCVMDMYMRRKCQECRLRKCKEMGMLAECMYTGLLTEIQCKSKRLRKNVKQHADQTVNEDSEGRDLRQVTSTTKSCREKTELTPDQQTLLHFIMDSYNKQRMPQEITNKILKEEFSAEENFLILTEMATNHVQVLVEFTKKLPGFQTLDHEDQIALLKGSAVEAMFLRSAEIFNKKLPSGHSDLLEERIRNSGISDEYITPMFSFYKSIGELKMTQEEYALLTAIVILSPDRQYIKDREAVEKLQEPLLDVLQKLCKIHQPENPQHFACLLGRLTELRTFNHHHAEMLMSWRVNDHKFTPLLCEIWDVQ
Method in brief: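 Fluorescence of capillary-separated, HpaI-digested RT-PCR reporter products gave IR1-element mRNA induction in HepG2 cells 24 h after dosing. Endogenous transcription factors drove the cis-regulated reporters; activity was fitted bidirectionally against DMSO.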

[8] = ATG_ISRE_CIS: Attagene CIS-FACTORIAL HepG2 Assay for human Interferon Regulatory Factor 1 (IRF1) binding to an Interferon-Stimulated Response Element (ISRE) (AID 2282948); settings: HepG2 ISRE cis-reporter (Attagene), mRNA transcription readout; actives raise or lower the signal
Method in brief: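 Uses HepG2 liver cells transfected with cis-regulated reporters and measures mRNA 24 h post-dosing through RT-PCR, primer-extension labelling and capillary electrophoresis, with DMSO as negative control.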

[9] = ATG_M_32_CIS: Attagene CIS-FACTORIAL HepG2 Assay for M32 Transcription Factor (Internal Marker) (AID 2282949); settings: HepG2 Attagene cis-factorial M32 reporter, mRNA; actives raise or lower the signal;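 further: background control marker of the multiplexed CIS panel rather than a real target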
Method in brief: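 HepG2 transfectants (cis-regulated reporter transcription units) dosed 24 h. Reporter mRNA by RT-PCR plus CE, analysed as gain or loss relative to DMSO.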

[10] = ATG_M_06_CIS: Attagene CIS-FACTORIAL HepG2 Assay for M06 Transcription Factor (Internal Marker) (AID 2282950); settings: HepG2 Attagene CIS-FACTORIAL M06 internal marker reporter; actives raise or lower the signal
Method in brief: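 HepG2 cells transiently transfected with cis-regulated multiple reporter transcription units were exposed to chemical for 24 h; reporter mRNA was quantified by RT-PCR, 6-FAM primer labelling, HpaI digestion and capillary electrophoresis, fitted bidirectionally against DMSO.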

[11] = biological target: Hypoxia-inducible factor 1-alpha (Homo sapiens) (UniProt Q16665); assay: ATG_HIF1a_CIS: Attagene CIS-FACTORIAL HepG2 Assay for human Hypoxia Inducible Factor 1 (HIF1A) (AID 2282951); settings: HepG2 Attagene cis-factorial HIF1a reporter transcription; actives raise or lower the signal
Hypoxia-inducible factor 1-alpha (Homo sapiens), sequence (Q16665 whole entry, looked up): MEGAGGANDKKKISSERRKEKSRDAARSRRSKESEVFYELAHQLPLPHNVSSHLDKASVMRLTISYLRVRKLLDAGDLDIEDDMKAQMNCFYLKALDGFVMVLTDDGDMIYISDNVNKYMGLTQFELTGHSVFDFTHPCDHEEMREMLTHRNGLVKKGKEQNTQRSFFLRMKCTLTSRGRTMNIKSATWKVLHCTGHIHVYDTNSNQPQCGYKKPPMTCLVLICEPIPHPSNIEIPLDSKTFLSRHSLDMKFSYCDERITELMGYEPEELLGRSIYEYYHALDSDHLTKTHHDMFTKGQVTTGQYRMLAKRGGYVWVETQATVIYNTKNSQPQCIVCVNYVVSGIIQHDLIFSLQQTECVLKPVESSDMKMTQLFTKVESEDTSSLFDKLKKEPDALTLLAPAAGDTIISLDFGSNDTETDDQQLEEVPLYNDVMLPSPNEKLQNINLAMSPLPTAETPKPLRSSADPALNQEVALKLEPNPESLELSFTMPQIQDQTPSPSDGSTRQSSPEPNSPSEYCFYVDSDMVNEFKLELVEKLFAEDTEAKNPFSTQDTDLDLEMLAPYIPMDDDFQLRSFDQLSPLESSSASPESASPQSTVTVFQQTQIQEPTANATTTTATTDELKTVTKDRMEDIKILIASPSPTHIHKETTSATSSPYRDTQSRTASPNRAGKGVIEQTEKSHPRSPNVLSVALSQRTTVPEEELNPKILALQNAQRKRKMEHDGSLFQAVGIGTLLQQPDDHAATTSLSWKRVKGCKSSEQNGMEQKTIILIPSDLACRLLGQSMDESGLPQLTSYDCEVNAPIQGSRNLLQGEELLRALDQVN
Method in brief: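 In this multiplexed cell assay, HepG2 cells bearing transfected cis reporters are dosed for 24 h and reporter mRNA is read by RT-PCR plus capillary electrophoresis; signal increases and decreases are both scored against DMSO.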

[12] = biological target: Hepatocyte nuclear factor 6 (Homo sapiens) (UniProt Q9UBC0); assay: ATG_HNF6_CIS: Attagene CIS-FACTORIAL HepG2 Assay for human Hepatocyte Nuclear Factor 6 (HNF6) (AID 2282952); settings: HepG2 Attagene cis-factorial HNF6 reporter transcription; actives raise or lower the signal
Hepatocyte nuclear factor 6 (Homo sapiens), sequence (Q9UBC0 whole entry, looked up): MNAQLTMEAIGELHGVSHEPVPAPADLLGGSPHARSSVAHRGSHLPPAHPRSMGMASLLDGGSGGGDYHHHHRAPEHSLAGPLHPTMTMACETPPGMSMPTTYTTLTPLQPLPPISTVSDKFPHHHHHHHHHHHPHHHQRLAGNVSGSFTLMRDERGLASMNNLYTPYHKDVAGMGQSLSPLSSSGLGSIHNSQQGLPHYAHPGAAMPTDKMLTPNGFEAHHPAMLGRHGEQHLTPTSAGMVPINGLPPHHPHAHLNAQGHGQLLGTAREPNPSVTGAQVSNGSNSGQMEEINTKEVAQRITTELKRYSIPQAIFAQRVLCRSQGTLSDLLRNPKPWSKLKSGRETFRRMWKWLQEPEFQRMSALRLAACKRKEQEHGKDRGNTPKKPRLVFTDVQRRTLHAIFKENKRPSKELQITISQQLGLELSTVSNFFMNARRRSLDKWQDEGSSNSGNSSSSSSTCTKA
Method in brief: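 Activity values derive from bidirectional fitting against DMSO of reporter mRNA levels, measured by capillary electrophoresis of labelled RT-PCR products from HepG2 cells exposed 24 h.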

[13] = biological target: Heat shock factor protein 1 (Homo sapiens) (UniProt Q00613); assay: ATG_HSE_CIS: Attagene CIS-FACTORIAL HepG2 Assay for human Heat Shock Transcription Factor 1 (HSE) (AID 2282953); settings: HepG2 HSE cis-reporter, Attagene RNA transcription; actives raise or lower the signal
Heat shock factor protein 1 (Homo sapiens), sequence (Q00613 whole entry, looked up): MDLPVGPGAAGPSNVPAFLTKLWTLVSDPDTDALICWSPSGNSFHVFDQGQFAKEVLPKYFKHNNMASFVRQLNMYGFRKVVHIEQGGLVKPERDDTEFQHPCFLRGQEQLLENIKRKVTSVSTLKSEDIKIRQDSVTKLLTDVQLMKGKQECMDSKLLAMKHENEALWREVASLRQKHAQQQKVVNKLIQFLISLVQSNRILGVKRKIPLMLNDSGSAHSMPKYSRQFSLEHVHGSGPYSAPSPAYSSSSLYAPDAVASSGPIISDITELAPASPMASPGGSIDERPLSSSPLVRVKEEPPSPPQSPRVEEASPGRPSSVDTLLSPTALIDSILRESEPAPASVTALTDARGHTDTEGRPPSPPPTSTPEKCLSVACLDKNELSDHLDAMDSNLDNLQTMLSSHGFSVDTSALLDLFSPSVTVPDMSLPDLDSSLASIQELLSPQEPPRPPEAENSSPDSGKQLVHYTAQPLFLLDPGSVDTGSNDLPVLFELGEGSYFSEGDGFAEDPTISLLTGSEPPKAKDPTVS
Method in brief: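 HepG2 cells transiently transfected with multiple reporter transcription units under cis-regulatory promoter control, measuring endogenous transcription factor activity. After 24 h chemical exposure, reporter mRNA quantified by RT-PCR, fluorescent labelling, HpaI digestion and capillary electrophoresis; bidirectional fit versus DMSO.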

[14] = ATG_MRE_CIS: Attagene CIS-FACTORIAL HepG2 Assay for human Metal Responsive Element (MRE) (AID 2282954); settings: HepG2 MRE cis-reporter transcription, Attagene multiplex; actives raise or lower the signal
Method in brief: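 Measured here is mRNA induction from an MRE cis-element reporter in HepG2 after 24 h, quantified by fluorescence of labelled RT-PCR products on capillary electrophoresis; gain- and loss-of-signal fits use DMSO as baseline.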

[15] = ATG_PBREM_CIS: Attagene CIS-FACTORIAL HepG2 Assay for human Phenobarbital-responsive Enhancer Module (PBREM) (AID 2282955); settings: HepG2 PBREM cis-reporter, Attagene multiplexed transcription; actives raise or lower the signal
Method in brief: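 After a 24 h incubation with test chemical, transfected HepG2 cells yield total RNA; reporter-specific RT-PCR products are fluorescently labelled, HpaI-digested and resolved by capillary electrophoresis against ROX size standards.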

[16] = biological target: Paired box protein Pax-6 (Homo sapiens) (UniProt P26367); assay: ATG_Pax6_CIS: Attagene CIS-FACTORIAL HepG2 Assay for human Paired Box 6 (PAX6) (AID 2282956); settings: HepG2 CIS-FACTORIAL PAX6 reporter transcription, RNA readout; actives raise or lower the signal
Paired box protein Pax-6 (Homo sapiens), sequence (P26367 whole entry, looked up): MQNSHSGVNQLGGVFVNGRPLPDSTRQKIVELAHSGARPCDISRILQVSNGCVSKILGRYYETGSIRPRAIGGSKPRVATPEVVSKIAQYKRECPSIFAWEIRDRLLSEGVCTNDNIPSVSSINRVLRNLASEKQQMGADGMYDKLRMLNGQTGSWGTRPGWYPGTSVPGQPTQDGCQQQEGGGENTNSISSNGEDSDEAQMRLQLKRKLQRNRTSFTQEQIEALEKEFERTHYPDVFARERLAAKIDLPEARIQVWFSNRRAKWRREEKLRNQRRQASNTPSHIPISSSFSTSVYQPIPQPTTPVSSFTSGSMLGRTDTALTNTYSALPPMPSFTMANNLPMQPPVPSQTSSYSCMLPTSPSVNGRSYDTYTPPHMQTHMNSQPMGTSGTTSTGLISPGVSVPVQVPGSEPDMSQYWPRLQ
Method in brief: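 DMSO-referenced bidirectional fits of reporter mRNA fluorescence; HepG2 with transient cis-promoter MRTUs, 24 h post-dose, RT-PCR plus capillary electrophoresis detection.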

[17] = ATG_GRE_CIS: Attagene CIS-FACTORIAL HepG2 Assay for human Glucocorticoid Response Elements (GRE) (AID 2282947); settings: HepG2 GRE cis-reporter, Attagene multiplex mRNA; actives raise or lower the signal
Method in brief: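 Fluorescence intensity of reporter-specific cDNA fragments, separated by capillary electrophoresis, provides the signal. Constructs carry cis-regulating promoters in transiently transfected HepG2 liver cells; 24 h incubation; fitting is bidirectional against DMSO.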

[18] = ATG_ERE_CIS: Attagene CIS-FACTORIAL HepG2 Assay for Estrogen Response Element (ERE) (AID 2282940); settings: HepG2 ERE cis-reporter, Attagene RNA transcript; actives raise or lower the signal
Method in brief: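 HepG2 cells transiently transfected with cis-promoter-driven multiplexed reporter transcription units report endogenous TF activity. After 24 h compound exposure, reporter mRNA is quantified by RT-PCR with capillary electrophoresis fluorescence; bidirectional fitting versus DMSO baseline.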

Measured: AC50

CCC(C)OC(=O)N1CCCCC1CCO (stereo unspecified)
not listed: [17] | [18]
inactive: all other assays above

CCCCOCCOCCOCc1cc2c(cc1CCC)OCO2
active: [15] 8.08 µM
not listed: [17] | [18]
inactive: all other assays above

N[C@@H](Cc1cc(I)c(Oc2ccc(O)c(I)c2)c(I)c1)C(=O)O
active: [4] 1.32 µM | [11] 16.3 µM and 19.5 µM and 1.93 µM | [13] 107 µM and 160 µM | [15] 24.4 µM
inactive: [1] | [2] | [3] | [4] | [5] | [17] | [8] | [9] | [10] | [11] | [12] | [13] | [15] | [16]

COC(=O)c1ccc(CNS(C)(=O)=O)cc1S(=O)(=O)NC(=O)Nc1nc(OC)cc(OC)n1
not listed: [6] | [14]
inactive: all other assays above
